Data reported in PubChem BioAssay AID2289 (National Center for Advancing Translational Sciences (NCATS), 2010).
Out of some 340,000 compounds screened, about 3,300 (0.97%) were called active. About 9% were inconclusive and are not listed. Calls come from the whole dose curve; as a rule, active = well fitted inhibition curve with a large enough effect; inconclusive = small, poorly fitted or top-dose-only effect, or effect the other way; inactive = flat fitted curve, though single readings scatter. The list shows a part of the results.

experiment: qHTS Assay for Modulators of miRNAs and/or Inhibitors of miR-21; conditions: HeLa miR-21-FLuc reporter, luciferase luminescence, 48 h; actives lower the signal; note: nearly all actives have a fitted effect of over 55% in size
Procedure, shortened: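 Compounds were titrated across several concentrations (up to approximately 40 uM) and incubated 48 hours with HeLa miR-21-FLuc reporter cells (miR-21 target sequence downstream of FLuc, endogenous miR-21). Readout was firefly luciferase luminescence after lytic detection reagent.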
Potency is the fitted concentration of half-maximal effect.

Potency, active:
CCOc1ccc(N/C=C/C(=O)c2ccc(OC)c(OC)c2)cc1 9.27 µM
C/C(N)=C(/C#N)C(=O)CSc1ccccc1F 8.26 µM
O=C(N/N=C/C=C/c1ccccc1)c1cccs1 7.36 µM
O=[N+]([O-])c1ccccc1OCCCn1cnc2ccccc21 2.93 µM
O=C(COc1ccccc1[N+](=O)[O-])Nc1ccc(Br)cc1 3.29 µM
O=C(CSCc1ccccc1)N=Nc1c(O)[nH]c2ccccc12 16.5 µM
OC[C@H]1O[C@@H](n2cnc3c(Nc4ccccc4)ncnc32)[C@H](O)[C@@H]1O 3.69 µM
Oc1cccc(Nc2nc(O)c(/C=C3\C=Nc4ccccc43)s2)c1 8.26 µM
COc1ccc(NC(=O)n2ncc3cc(Cl)ccc32)cc1OC 8.26 µM
Cc1ccc2cc3cc(C(=O)N4CCCCCC4)oc3nc2c1 0.261 µM
Cc1ccc(Cl)c(OCC(=O)N2CCc3ccccc3C2)c1 14.7 µM
COCCNc1oc(/C=C/c2ccccc2)nc1C#N 2.07 µM
Clc1ccc(-c2cnc3ccccc3n2)cc1 4.14 µM
O=C(N/N=C/c1cccc(F)c1)NC1CCCCC1 16.5 µM
COC(=O)N/N=C\c1c(C)nn(-c2ccccc2)c1Cl 7.36 µM
CC(CNC(=O)c1ccc2c(c1)nc1n2CCOC1)c1ccccc1 (configuration not stated) 13.1 µM
COc1ccc(-c2coc3cc(O)cc(O)c3c2=O)cc1OC 13.1 µM
COc1ccc(C(=O)/C=C/c2ccc(OC)cc2OC)c(O)c1 6.56 µM
O=C(Nc1ccc(Cl)cc1Cl)c1ccc2ncsc2c1 2.33 µM
NS(=O)(=O)c1ccc2nc(NC(=O)Nc3ccccc3F)sc2c1 0.329 µM
COc1ccccc1NC(=O)c1ccc2nsnc2c1 7.36 µM
O=C(CCC1CCCN(C(=O)Cc2cccc(F)c2)C1)N1CCN(c2ccccn2)CC1 (configuration not stated) 16.5 µM
S=C(N=Nc1ccccc1)NNc1ccccc1 5.21 µM
Cc1cccc(OCCn2c(=O)sc3ccccc32)c1 5.21 µM
COc1cc2c(cc1NC(=O)c1ccccc1F)CCCC2 7.36 µM
COc1cc2ccccc2cc1C(=O)Nc1ccccc1C 3.29 µM
N#Cc1c(N2CCOCC2)nsc1-c1ccccc1 13.1 µM
Cn1c(NC(=O)CCC2CCCCC2)cc(=O)n(C)c1=O 1.17 µM
O=C(Nc1ccc(Cl)cn1)c1ccc2c(Cl)c3c(nc2c1)CCC3 0.185 µM
CCOC(=O)c1c(C)[nH]c(C(=O)OCCOc2ccccc2C)c1C 1.85 µM
Nc1c(C(=O)N/N=C/c2ccccc2)cnn1-c1ccccc1 1.47 µM
Cc1nn(-c2ccccc2)c(Cl)c1/C=N/NC(=O)c1ccc(NS(=O)(=O)c2cccs2)cc1 4.14 µM
O=S(=O)(Cc1cc(-c2ccccc2Cl)no1)c1ccccc1 5.21 µM
Cc1ccc(/C(N)=N/OC(=O)c2ccc(C)cc2Cl)cc1 0.261 µM
O=C(c1ccc(-c2ccc([N+](=O)[O-])cc2)o1)N1CCCCC1 1.85 µM
CCC(=O)Nc1cc(C(=O)OCC(=O)c2ccccc2)ccc1C 1.85 µM
CCOC(=O)C1CCCN(C(=O)CCc2nnc(-c3ccc(C(C)=O)s3)o2)C1 (configuration not stated) 3.29 µM
Cc1ccsc1C(=O)OCC(=O)N1CCc2ccccc2C1 3.29 µM
CCCSc1nc(N)nc(-c2cccs2)c1C#N 13.1 µM
COc1ccc(-c2cc(=Nc3c(C)n(C)n(-c4ccccc4)c3=O)c3ccccc3o2)cc1 4.14 µM
CC(=O)N1c2ccccc2Oc2cc3ccccc3cc21 9.27 µM
Cc1ccc2oc(-c3ccc(C)c(NC(=O)/C=C/c4ccc(Cl)cc4)c3)nc2c1 3.69 µM
CCOC(=O)c1c(N)sc(-c2ccccc2)c1C 11.7 µM
CC(=O)Cn1cnc2sc(-c3ccccc3)cc2c1=O 4.14 µM
CCCOc1ccc(-c2csc(N)n2)cc1[N+](=O)[O-] 5.21 µM
NC(=O)c1sc2nc(-c3cccs3)ccc2c1N 13.1 µM
CC(C)(C)Nc1nc(-c2ccc3c(c2)CCN3C(=O)C2CC2)cs1 1.47 µM
O=C(N/N=C1\CCCCc2ccccc21)c1ccccn1 5.85 µM
Cc1ccc(-n2ncc3c(SCc4ccccc4)ncnc32)cc1 3.29 µM
O=C(/C=C/Nc1ccc(F)cc1)c1ccc(Br)cc1 0.927 µM
FC(F)(F)c1ccc(NCc2ccccn2)nc1 13.1 µM
S=C(NCCc1ccccc1)NCCc1ccccc1 2.61 µM
Cc1ccc2oc(C(=O)NCCCN3CCOCC3)c(C)c2c1 2.93 µM
O=C(COc1ccc(F)cc1Br)NCc1ccccn1 14.7 µM
COc1ccc(NC(=S)NC(=O)c2ccc(Br)o2)cc1 3.29 µM
O=C(N/N=C\c1ccco1)Nc1cccc(Cl)c1 1.85 µM
COc1ccc(Nc2nc(N)nc(CSC(=S)N3CCOCC3)n2)cc1 16.5 µM
Cc1ccc(-c2nnc(SCc3ccccc3)o2)cc1 2.93 µM
O=C(Nc1ccc(F)cc1)/C(Cl)=C/c1ccccc1 1.31 µM
O=C1CN(c2nc(-c3cccs3)nc3sc4c(c23)CCCC4)CCN1 10.4 µM
Cc1ccccc1OCc1nc2ccccc2c(=O)n1/N=C/c1ccco1 10.4 µM
COc1ncnc2c1oc1ccccc12 8.26 µM
CCc1ccc(NC(=O)c2ccccc2Br)cc1 2.07 µM
COc1ccc(NC(=O)C2CCCN(c3ncccn3)C2)cc1 (configuration not stated) 8.26 µM
Cc1ccc(Nc2nc(N)nc(CSc3nnc(C)s3)n2)cc1 7.36 µM
O=S(=O)(Cc1cc(-c2ccc(Cl)cc2)no1)c1ccccc1 4.65 µM
Cc1cc(NC(=O)CSc2nc3c(cc2C#N)CCCC3)no1 1.47 µM
Cc1ccccc1-c1nc(Cc2ccccc2)no1 14.7 µM
Cc1cc(/C=C\c2ccccc2)nc2ccccc12 7.36 µM
O=C(NC1CCCCC1)c1cc(-c2cccs2)on1 2.93 µM
COc1ccc(-c2cc3ccc(O)cc3oc2=O)cc1OC 18.5 µM
CCCOc1ccc(/C=N/Nc2ccc(C(=O)O)cc2)c(OCCC)c1 16.5 µM
Cc1cc2cc(CCNC(=O)c3cccs3)c(=O)[nH]c2cc1C 3.69 µM
CN(C(=O)c1ccc2c(Cl)c3c(nc2c1)CCC3)c1ccccc1 14.7 µM
O=C(N/N=C1/CC2C=CCC12)c1ccco1 (configuration not stated) 5.21 µM
CC1C2CC(C/C2=N/NC(=O)c2cccs2)C1(C)C (configuration not stated) 5.21 µM
O=C(CCCc1ccccc1)c1ccccc1 2.07 µM
CCn1ncc(/C=C/C(=O)c2ccccc2)c1C 5.21 µM
CC1=NN(C(=O)c2ccoc2C)C(O)(C(F)(F)F)C1 (configuration not stated) 10.4 µM
CN1CCc2c(sc3c2C(=O)NC(c2cccc(OC(=O)c4cccs4)c2)N3)C1 (configuration not stated) 18.5 µM
CCOC(=O)c1ccc2c(c1)nc(-c1ccccn1)n2CC 1.65 µM
c1ccc(-c2ccc(-c3ccccn3)s2)nc1 0.736 µM
CCOc1ccc(/C=N/Nc2ccccn2)cc1OC 5.21 µM
C=CCNc1ncnc2c1cnn2-c1ccc(Cl)cc1 0.329 µM
c1ccc2c(c1)CCN(C1=Nc3cccc4cccc1c34)C2 18.5 µM
CCOc1ccc(NC(=O)c2cccs2)c([N+](=O)[O-])c1 0.826 µM
COc1cccc(C(=O)Nc2ccc(C(F)(F)F)n(C)c2=O)c1 1.47 µM
CCCCOc1ccc2c(c1)C(=O)c1cc(O)ccc1-2 5.85 µM
O=C(Nc1ccccc1)c1ccc(-c2ccccc2)s1 1.85 µM
N/C(=N\OC(=O)COc1ccc(Cl)cc1Cl)c1ccncc1 0.585 µM
Cc1ccc2nc(-c3ccc(C)c(NC(=O)CSc4ccc(Cl)cc4)c3)oc2c1 2.07 µM
Clc1ccc2nc(N3CCCCC3)sc2c1 2.07 µM
COc1ccc(-c2cn3cc(Cl)ccc3n2)cc1OC 13.1 µM
Cc1nc(C)c(-c2ccc(SCc3ccccc3F)nn2)s1 14.7 µM
O=c1oc2ccccc2cc1NCc1ccccc1O 10.4 µM
Cn1c(=O)c(/C=C/c2ccccc2)nc2ccccc21 2.07 µM
CCc1ccccc1OCC(=O)Nc1ccc2c(c1)OCCO2 5.21 µM
Cc1cc(N/N=C/c2ccncc2)nc2ccccc12 5.85 µM
Cc1ccc2c(c1)COc1c3ccc(C(=O)N4CCCCC4)cc3nn1-2 3.69 µM
CC(=O)c1sc2nc(-c3cccs3)ccc2c1N 14.7 µM
Cc1cccc(-n2nnc(-c3nc(-c4cccs4)no3)c2N)c1C 0.0927 µM
CC(=O)c1cnc(Nc2cccc(C)c2)s1 2.93 µM
CSCc1ccc(C(=O)Nc2ccc(C(N)=O)cc2)cc1 1.65 µM
C=CCn1c(SCC(=O)Nc2ccc(-c3nc4ccc(C)cc4s3)cc2)nnc1-c1ccncc1 8.26 µM
COc1ccc(-c2nc3c4ccccc4ccn3c2CN2CCOCC2)cc1OC 6.56 µM
Cc1snc(SCC(=O)c2ccc(F)cc2)c1C#N 4.65 µM
COc1ccccc1-c1cc(C(=O)N2CCOCC2)no1 2.93 µM
